Measurements as given in article PMC7862700, “An all-to-all approach to the identification of sequence-specific readers for epigenetic DNA modifications on cytosine”.

What was measured:
Test in all cases: DAPPL (digital affinity profiling via proximity ligation, sequencing); 10 mM Tris-HCl pH 7.5, 50 mM NaCl, 1 mM DTT, 4% glycerol, room temperature, 30 min; GST-TFs on glutathione beads, 16-mer random dsDNA library, 0.1% formaldehyde crosslink after washing; high values mean tight binding
Conditions in all cases: protein: recombinant; tags: N-terminal GST; dsDNA, one strand shown
SPIC = target: T1, SPIC (Homo sapiens, UniProt Q8N5J4 1-248)
T1 sequence: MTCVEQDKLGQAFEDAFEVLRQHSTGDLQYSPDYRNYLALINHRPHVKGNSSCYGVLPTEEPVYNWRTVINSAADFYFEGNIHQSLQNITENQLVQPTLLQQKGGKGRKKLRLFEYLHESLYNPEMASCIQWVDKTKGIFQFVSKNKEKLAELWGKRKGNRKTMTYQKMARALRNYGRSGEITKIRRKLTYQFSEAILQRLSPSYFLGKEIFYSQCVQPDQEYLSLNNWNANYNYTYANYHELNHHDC
Outline: (§1)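 A tag-only sample was pooled with DNA-barcoded human transcription factors that had been expressed in yeast as GST fusions and captured on glutathione beads. The pools were incubated for 30 min at room temperature with 200 nmole of a random double-stranded 16-mer DNA library in Tris/NaCl/DTT/glycerol buffer, then washed, crosslinked with 0.1% formaldehyde, proximity-ligated (BsaI/T4 ligase, 1 h, 37 °C), PCR-amplified and sequenced on an Illumina NextSeq500. Binding signal is each hexamer's read frequency for a factor divided by its frequency for the tag-only sample.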

ETV2 = target: T2, ETV2 (Homo sapiens, UniProt O00321 1-342)
T2 sequence: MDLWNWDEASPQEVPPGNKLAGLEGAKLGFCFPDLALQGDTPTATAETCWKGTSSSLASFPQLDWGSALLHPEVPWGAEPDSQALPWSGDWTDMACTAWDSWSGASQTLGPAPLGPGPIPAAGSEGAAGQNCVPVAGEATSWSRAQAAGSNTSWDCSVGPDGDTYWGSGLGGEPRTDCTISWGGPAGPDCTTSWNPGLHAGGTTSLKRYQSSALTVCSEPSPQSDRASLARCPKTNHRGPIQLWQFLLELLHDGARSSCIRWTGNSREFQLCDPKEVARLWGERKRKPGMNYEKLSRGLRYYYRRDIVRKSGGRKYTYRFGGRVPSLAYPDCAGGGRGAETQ
Outline: as §1

CRX = CRX (Homo sapiens, UniProt O43186 1-299)
Outline: as §1

SPIB = SPIB (Homo sapiens, UniProt Q01892 1-262)
Outline: as §1

ERF = target: T3, ERF (Homo sapiens, UniProt P50548 1-548)
T3 sequence: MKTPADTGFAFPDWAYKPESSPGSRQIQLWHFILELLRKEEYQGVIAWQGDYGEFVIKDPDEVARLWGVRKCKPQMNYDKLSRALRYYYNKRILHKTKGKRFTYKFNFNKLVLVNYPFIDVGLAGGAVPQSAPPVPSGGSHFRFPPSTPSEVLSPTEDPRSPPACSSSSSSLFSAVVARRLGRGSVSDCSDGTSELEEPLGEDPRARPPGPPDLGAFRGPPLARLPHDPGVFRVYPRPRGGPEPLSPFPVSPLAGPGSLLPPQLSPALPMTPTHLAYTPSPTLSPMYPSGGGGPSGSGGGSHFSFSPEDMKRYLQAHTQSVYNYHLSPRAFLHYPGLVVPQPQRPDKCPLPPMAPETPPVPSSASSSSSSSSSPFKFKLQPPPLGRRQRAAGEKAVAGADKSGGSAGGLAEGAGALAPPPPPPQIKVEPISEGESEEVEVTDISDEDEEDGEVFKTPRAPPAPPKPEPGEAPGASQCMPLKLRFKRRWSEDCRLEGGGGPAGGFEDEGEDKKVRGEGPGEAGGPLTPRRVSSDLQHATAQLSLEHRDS
Outline: as §1

ETV7 = target: T4, ETV7 (Homo sapiens, UniProt Q9Y603 1-341)
T4 sequence: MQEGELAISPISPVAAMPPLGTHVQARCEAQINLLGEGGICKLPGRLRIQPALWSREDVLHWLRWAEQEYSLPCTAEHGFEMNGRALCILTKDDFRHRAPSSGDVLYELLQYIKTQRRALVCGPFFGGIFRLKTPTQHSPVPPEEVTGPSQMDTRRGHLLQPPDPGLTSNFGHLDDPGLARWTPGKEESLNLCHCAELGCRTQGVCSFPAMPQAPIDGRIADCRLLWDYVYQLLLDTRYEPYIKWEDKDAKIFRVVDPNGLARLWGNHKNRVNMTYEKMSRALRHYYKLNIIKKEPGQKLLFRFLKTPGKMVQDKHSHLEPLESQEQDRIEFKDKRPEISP
Outline: as §1

Sequence of CRX (O43186 whole entry): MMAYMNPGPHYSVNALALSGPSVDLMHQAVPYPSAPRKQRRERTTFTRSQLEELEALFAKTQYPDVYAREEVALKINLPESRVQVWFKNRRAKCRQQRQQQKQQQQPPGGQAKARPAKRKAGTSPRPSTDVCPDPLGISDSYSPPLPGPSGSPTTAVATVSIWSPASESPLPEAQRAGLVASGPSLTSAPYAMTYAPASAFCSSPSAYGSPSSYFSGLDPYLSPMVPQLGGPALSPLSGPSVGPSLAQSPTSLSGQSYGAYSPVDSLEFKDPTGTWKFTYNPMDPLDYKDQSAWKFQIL
Sequence of SPIB (Q01892 whole entry): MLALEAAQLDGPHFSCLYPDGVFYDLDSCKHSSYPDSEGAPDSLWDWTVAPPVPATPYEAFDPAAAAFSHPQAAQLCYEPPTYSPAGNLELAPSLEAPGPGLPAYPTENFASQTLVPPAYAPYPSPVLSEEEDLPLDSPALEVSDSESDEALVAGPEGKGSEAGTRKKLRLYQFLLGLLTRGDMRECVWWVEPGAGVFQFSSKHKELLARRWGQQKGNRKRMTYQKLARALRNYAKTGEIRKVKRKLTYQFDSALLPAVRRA

Sequence: CTGTGG
- binding signal (SPIC): 1.1 fold enrichment (6-mer frequency, TF over GST control)

Sequence: GGTCCA
- binding signal (SPIC): 1.02 fold enrichment (6-mer frequency, TF over GST control)

Sequence: AGATGG
- binding signal (SPIC): 1.1 fold enrichment (6-mer frequency, TF over GST control)
- binding signal (ETV2): 1.02 fold enrichment (6-mer frequency, TF over GST control)

Sequence: TAAGGC
- binding signal (SPIC): 1.02 fold enrichment (6-mer frequency, TF over GST control)
- binding signal (CRX): 1.52 fold enrichment (6-mer frequency, TF over GST control)

Sequence: GTACAG
- binding signal (SPIB): 1.01 fold enrichment (6-mer frequency, TF over GST control)
- binding signal (SPIC): 1.02 fold enrichment (6-mer frequency, TF over GST control)
- binding signal (ERF): 1.02 fold enrichment (6-mer frequency, TF over GST control)
- binding signal (ETV7): 1.06 fold enrichment (6-mer frequency, TF over GST control)
